High-throughput results: PubChem, National Center for Advancing Translational Sciences (NCATS)
Only some compounds are listed: those with a hit (about 6.5% of all), similar ones and a draw of the others.
HCMV antiviral: qHTS Assay for inhibitors of the human cytomegalovirus (HCMV). HFF cells, HCMV-luciferase reporter, 72 h; stronger effect = lower value. 410,000 tested, 4.5% active. activity change, negative = inhibition, % at 57.5 µM; in the data active = activity change below about -60%; inconclusive = no clear call, values can overlap the other calls; inactive = above about -39%
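Human foreskin fibroblasts infected with luciferase-reporter HCMV at MOI 1 PFU/cell, compounds at two doses. Luciferase measured 72 h post infection; normalized to buffer-only basal and Salinomycin (10uM) controls.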
LASV entry inh: qHTS for Inhibitors of binding or entry into cells for Lassa Virus | Lassa virus pseudotype entry inhibition, cell reporter | Potency, µM (titrated, usually from 37.9 µM), without a hit: at the highest dose activity change, negative = inhibition, most hits filed as inhibitors | 300,000 tested, 1.2% active | AID 540256, 2011; calls by dose curve; tested in HEK293 cells; also: potency is read from the fitted curve at half-maximal effect; nearly all actives have a fitted effect of over 50% in size
Vaccinia mCherry: qHTS for Stage-Specific Inhibitors of Vaccinia Orthopoxvirus: mCherry Reporter Primary qHTS. Vaccinia virus mCherry reporter infection, fluorescence. Potency, µM (highest dose often 36.5 µM), without a hit: at the highest dose activity change, negative = inhibition, actives largely listed as inhibitors. 310,000 tested, 0.63% active; calls by dose curve; tested in A549 cells; also: potency is read from the fitted curve at half-maximal effect; nearly all actives have a fitted effect of over 35% in size
FMDV antiviral: High Throughput Screening for Foot and Mouth Disease Virus Antivirals; FMDV antiviral cell-based qHTS; Potency, µM (titrated, usually from 57.9 µM), without a hit: at the highest dose activity change, negative = inhibition, actives largely listed as inhibitors; 410,000 tested, 1.2% active; calls by dose curve; tested in HEK293T cells; also: read-out not given here; potency is read from the fitted curve at half-maximal effect; nearly all actives have a fitted effect of over 45% in size
Marburg entry inh: qHTS for inhibitors of binding or entry into cells for Marburg Virus | AID 540276, 2011 | Marburg virus pseudotyped entry inhibition, cell reporter | 300,000 tested, 1.8% active | Potency, µM (top dose mostly 37.8 µM), for the others: at the top dose activity change, negative = inhibition, actives largely listed as inhibitors; calls by dose curve; tested in HEK293 cells; also: potency is read from the fitted curve at half-maximal effect
VACV Venus inh: qHTS for Stage-Specific Inhibitors of Vaccinia Orthopoxvirus: Venus Reporter Primary qHTS; Vaccinia virus Venus reporter expression, fluorescence; Potency, µM (top dose mostly 36.5 µM), without a hit: at the highest dose activity change, negative = inhibition, actives largely listed as inhibitors; 330,000 tested, 0.46% active; AID 720580, 2013; calls by dose curve; tested in A549 cells; also: potency is read from the fitted curve at half-maximal effect; nearly all actives have a fitted effect of over 30% in size
The depositor's hits bear a star; i = inactive; ? = inconclusive; . = no result given; + = active, no number; [ ] = another dose, or the depositor's remark. % is scaled to controls: 0 for no effect and ±100 for the full control effect.

SMILES	HCMV antiviral	LASV entry inh	Vaccinia mCherry	FMDV antiviral	Marburg entry inh	VACV Venus inh
O=C1OC(C(=O)Nc2cc(C(F)(F)F)ccc2Cl)Cc2ccccc21 (configuration not stated)	-21.6	-18.4%[46.1 µM]	-7.2%	-8.0%	5.4%[46.1 µM]	-10.1%
C[C@H](NC(=O)CSc1nnc(COc2ccccc2)o1)c1ccccc1	.	.	.	.	-23.1%	.
COc1cccc(-n2cc(C(=O)Nc3ccccc3C(N)=O)c3ccccc3c2=O)c1	-79.8*	5.5%[46.1 µM]	-19.3%	-24.5%	.	-9.8%
CCOC(=O)C(=O)C1(C(=O)OCC)Oc2cc(OC)cc(OC)c2C(=O)C1c1ccccc1 (configuration not stated)	.	.	40.1%	39.7%	.	42.7%
O=C(O)C1CC(CCCP(=O)(O)O)CCN1 (configuration not stated)	.	.	.	-14.2%	.	.
Nc1c(C(=O)NC2CC2)c2nc3ccccc3nc2n1-c1ccc2c(c1)OCO2	-18.4	-4.6%	.	?	-14.4%	35.8%
CCN(C(=O)COC(=O)/C=C/c1cccc(Br)c1)C1CCS(=O)(=O)C1 (configuration not stated)	-4.9	1.8%	?	?	?	?
O=C(CSc1nnc(-c2c[nH]c3ccccc23)o1)N1CCCCC1	5.3	-15.4%	i	.	?	-9.0%
Cc1ccccc1C(=O)Nc1cccc(OCc2cc(=O)n3cccc(C)c3n2)c1	-30.3	9.7%[46.1 µM]	-6.7%	-18.8%	.	-9.1%
COc1cc(OC)cc(C(=O)Nc2nc(-c3ccccc3)c(-c3ccccc3)o2)c1	?	?	.	-25.1%	20.6µM*	.
OC[C@@H](O)COc1cccc2ccccc12	.	.	.	6.4%	.	.
CCCCOC(=O)c1c(C)oc2c1cc(NS(=O)(=O)c1cc(OC)ccc1OC)c1ccccc12	32.1	?	1.4%	7.8%	?	-8.3%
COc1cccc(CNc2nc(Cl)nc3nc[nH]c23)c1	.	.	-19.4%	.	.	-20.5%
CCN(CC)C(=O)c1cccc(-c2csc(C(O)c3ccc(OC)cc3)n2)c1 (configuration not stated)	-12.6	.	i	?	.	-2.2%
Cc1ccc2c(c1)c(=O)c1ccccc1n2CCCC(=O)Nc1ccc(C)c(C)c1	-60.5*	?	?	?	.	-28.6%
O=[N+]([O-])c1ccc(/C=N/Nc2ncccc2[N+](=O)[O-])s1	?	9.2%	?	0.0%	16.8%[46.1 µM]	-17.3%[7.34 µM]
CCOC(=O)c1c(C)[nH]c(C)c1S(=O)(=O)N1CCC(C(=O)N2CCN(c3cccc(C)c3)C(C)C2)CC1 (configuration not stated)	-94.7*	-24.6%[46.1 µM]	?	-26.7%	.	?
O=C(COc1ccc(C(=O)c2ccccc2)cc1)NC1CCCCCC1	?	?	-22.9%	?	?	-15.0%
Cc1nc(C(C)NC2CCN(c3cccc(NC(=O)c4ccncc4)c3)CC2)cs1 (configuration not stated)	.	.	-9.8%	11.3%	.	-5.8%
CNC[C@@H]1OCc2ccccc2-c2c(n(C)c3ccccc23)C(=O)N([C@@H](C)CO)C[C@@H]1C	-11.1	.	.	.	.	.
Cc1cc2nc(/N=C(\N)NC(=O)C(C)C)nc(C)c2cc1C	-28.4	?	?	-27.2%	?	1µM*
CCOc1ccccc1NC(=O)NCc1ccc2c(c1)CCN2C(=O)c1ccccc1	-82.0*	?	?	0.0%	.	?
CCOC(=O)Cc1csc(NC(=O)COc2ccc(N(C)S(=O)(=O)c3cccs3)cc2)n1	11.4	-28.0%	.	25.1µM*	?	-18.7%
COc1cc2c(OC(C)=O)c3c(c(-c4ccc5c(c4)OCO5)c2cc1OC)C(=O)OC3	-93.0*	.	?	0.0%	.	?
CCCc1cc(NCCCN2CCOCC2)n2c(nc3ccccc32)c1C#N	-60.1*	-1.0%	.	-25.7%	-9.8%	2.2%
SMILES	HCMV antiviral	LASV entry inh	Vaccinia mCherry	FMDV antiviral	Marburg entry inh	VACV Venus inh
Oc1ccc(C2=NN(c3ccccc3)C(c3ccc(F)cc3)C2)cc1 (configuration not stated)	21.6	11.2µM*	-29.7%	?	?	?
Cc1ccc(-c2c[n+](Cc3ccc(Cl)cc3)c3n2CCC3)cc1	-79.1*	?	i	0.0%	-24.0%	-14.1%
Cc1nc2ccccc2c2oc(C(=O)NCCN3CCN(C)CC3)cc12	-69.8*	.	1.1%	0.0%	.	5.0%
CCCCn1c(SCc2ccc(Cl)cc2)nc2c1c(=O)[nH]c(=O)n2C	34.0	?	.	35.5µM*	?	-8.8%
Cc1c(C(=O)N2CCN(Cc3ccc4c(c3)OCO4)CC2)sc2ncnc(N3CCN(c4ccccc4)CC3)c12	-85.8*	.	.	2.51µM*	.	.
CCOc1ccc(/C=C2\SC(=S)N(CCC(=O)N(CCO)c3ccccc3)C2=O)cc1	-99.9*	?	?	-18.8%	?	?
Cc1ccc(S(=O)(=O)N2CCOC2CNC(=O)C(=O)NCCCN2CCOCC2)cc1 (configuration not stated)	-61.2*	.	.	-21.3%	.	.
COc1ccc(-c2nc(CCNC(=O)c3cccs3)cs2)cc1OC	-84.2*	?	-13.3%	?	.	-9.1%
Cc1ccc(NC(=O)CSc2nc(-c3ccco3)nc3cc(=O)[nH]n23)cc1C	-7.8	0.4%[46.1 µM]	-4.0%	-26.9%	.	-11.1%
CC1CCCCN1C(=O)Cn1cc(C=O)c2ccccc21 (configuration not stated)	-22.8	7.6%	0.8%	-1.5%	15.9%	-5.7%
COc1ccc(/C=N/NC(=O)CCn2cnc(-c3ccccc3)c2-c2ccccc2)cc1	-82.6*	2.31µM*	.	?	18.4µM*	.
C[C@@H]1O[C@@H](O[C@H]2C[C@@H](O)[C@]3(CO)[C@@H]4C(CC[C@]3(O)C2)[C@@]2(O)CC[C@H](C3=CC(=O)OC3)[C@@]2(C)C[C@H]4O)[C@H](O)[C@H](O)[C@H]1O (some centres not stated)	.	.	-11.4%	?	0.0316µM*	-8.8%
COc1ccc([C@H](CC(=O)O)NC(=O)OC(C)(C)C)cc1	.	.	.	.	6.5%	.
COc1cc(-c2c(C#N)c(N)nc3c2CCCC3)ccc1O	-4.2	-10.5%	?	?	-27.4%	-21.3%
C=C(C)C[C@@]1(c2ccccc2)Oc2ccccc2C2=NCCN=C21	.	.	.	.	-20.7%[14.2 µM]	.
Cc1ccc(NC(=O)C(Cc2c[nH]c3ccccc23)NC(=O)OCC(C)C)cc1 (configuration not stated)	-2.1	?	-10.6%	12.7%	?	-6.2%
Oc1ccc(N2CCN(Cc3ccc(OCCCN4CCCCC4)cc3)CC2)cc1	-4.2	6.9%[46.1 µM]	?	27.0%	12.6µM*	10.0%
O=C1c2ccccc2C(=O)c2c1cccc2-n1nnc2ccccc21	-15.2	8.2%	-16.1%[7.34 µM]	-15.4%	3.1%[46.1 µM]	-10.9%[7.34 µM]
Cc1sc2ncnc(N3CCC(C(=O)Nc4nc(-c5cccs5)cs4)CC3)c2c1C	15.6	3.7%	-9.7%	-18.0%	2.24µM*	-7.1%
COc1cc(NC(=O)CN2C(=O)C(=O)N(C3CCCC3)C2=O)cc(OC)c1	-99.3*	.	.	-15.2%	.	.
